Consider ten molecules from publication PMC5540273 (PLoS ONE, 2017).

Each structure is given as a SMILES string.

Details in all cases: concentration: 1 μM, replicates: in singlicate; n = 1
Test [1] has as its system EPHA2.
The test system of test [2] is EPHA3.
For test [3], the system named is EPHA4.
The test system of test [4] is EPHA5.
Test [5] has as its system EPHA6.
Test [6] has as its system EPHA7.
Test [7] concerns EPHA8.
For test [8], the system named is EPHB1.
Test [9] deals with EPHB2.
The subject of test [10] is EPHB3.
Test [11] concerns EPHB4.
Test [12] has as its system EPHB6.
Test [13] has as its system ERBB2.
Test [14] relates to ERBB3.
The test system of test [15] is ERBB4.
For test [16], the system named is T1, ERK1.
T1 construct: gene MAPK3

Test [17] has as its system T2, ERK2.
T2 construct: gene MAPK1

For test [18], the system named is T3, ERK3.
T3 construct: gene MAPK6

Test [19] concerns T4, ERK4.
T4 construct: gene MAPK4

The test system of test [20] is T5, ERK5.
T5 construct: gene MAPK7
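Further: KINOMEscan kinase panel screen.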

As for `COc1cccc(C2=C(Nc3cc(Cl)c(O)c(Cl)c3)C(=O)NC2=O)c1` [SB-390767], the “%Inh” value in [1] is listed as 19%; in test [2] it was 0%; in [3], 28%; in [4], 0%; in test [5], 30%; in [6], 9%. The “%Inh” value in [7] is on record as 17%; in test [8] it was 11%; in [9], 0%; in [10], 26%; in [11], 18%; in [12], 46%. For the same molecule, the “%Inh” value in test [13] worked out at 0%; in [14], 3%; in [15], 4%; in test [16] it was 0%; in test [17], 0%; in [18], 0%. Besides, the “%Inh” value in test [19] and in test [20] was 0% throughout.
As for `COC(=O)C(Cc1ccccc1)NC(=O)NC1CCN(c2ccnc(Nc3ccc(F)cc3)n2)C1` (centres unmarked) [GSK1379714], the “%Inh” value is on record as 38% in [1]; 4% in test [2]; 1% in test [3]; 0% in test [4]; 0% in [5]; 2% in test [6]. Further, the “%Inh” value in test [7] was 5%; in test [8] it was 0%; in test [9] it was 11%; in test [10] it was 0%; in [11] it was 0%; in [12] it was 72%. Also, the “%Inh” value is recorded as 51% in test [13]; 28% in test [14]; 42% in test [15]; 14% in test [16]; 0% in [17]; 0% in test [18]. Further, the entries for the “%Inh” value in [19] and in test [20] were 12% and 0%, respectively.
For the molecule `COc1ccc(Nc2nccc(NCCNC(=O)Nc3cc(C)ccc3C)n2)cc1` [GSK1379899], the “%Inh” value was 0% in test [1]; 0% in [2]; 17% in test [3]; 0% in test [4]; 14% in test [5]; 3% in [6]. Also, the “%Inh” value in test [7] turned out to be 6%; in [8] it was 16%; in [9], 0%; in test [10] it was 17%; in test [11], 8%; in test [12], 0%. In addition, the “%Inh” value in test [13] came to 1%; in [14], 0%; in [15] it was 0%; in [16], 1%; in test [17], 0%; in test [18], 0%. Moreover, the “%Inh” value in test [19] and in test [20] was 0% in each case.
As for `O=C1NC(=O)C(c2ccc(Cl)cc2)=C1Nc1ccc(O)cc1` [SB-340867], the “%Inh” value in test [1] is given as 0%; in test [2] it was 0%; in test [3] it was 3%; in test [4], 0%; in [5] it was 12%; in test [6], 0%. In addition, the “%Inh” value in test [7] came to 6%; in test [8], 0%; in test [9], 0%; in test [10], 0%; in test [11], 0%; in test [12] it was 0%. In addition, the “%Inh” value worked out at 0% in test [13]; 0% in [14]; 26% in test [15]; 0% in [16]; 0% in test [17]; 0% in [18]. In addition, the “%Inh” value in test [19] and in test [20] was 0% in each case.
For `Cc1cccc2c(-c3ccncn3)c(-c3ccc(F)cc3)nn12` [GW515532], the “%Inh” value in test [1] came to 0%; in test [2], 0%; in test [3] it was 2%; in test [4] it was 0%; in test [5] it was 21%; in test [6], 0%. Further, the “%Inh” value in test [7] is 13%; in test [8], 1%; in test [9], 0%; in test [10], 2%; in test [11], 2%; in [12], 21%. Further, the “%Inh” value in test [13], in test [14], in test [15], in test [16], in [17] and in test [18] was 0% in each case. Also, the “%Inh” value worked out at 1% in test [19] and 0% in test [20].
As for `O=c1cc(N2CCOCC2)nc2n(Cc3ccccc3F)ccn12` [GSK2297428], the “%Inh” value in [1] worked out at 21%; in test [2], 0%; in test [3], 5%; in test [4], 0%; in test [5] it was 0%; in [6], 3%. In addition, the “%Inh” value is 9% in test [7]; 5% in test [8]; 0% in [9]; 7% in test [10]; 3% in test [11]; 11% in test [12]. In addition, the “%Inh” value in [13], in [14], in test [15], in test [16], in test [17] and in test [18] was 0% throughout. The results for the “%Inh” value in test [19] and in test [20] were 19% and 0%, respectively.
Regarding `O=C1NC(=O)C(c2ccc(Cl)cc2)=C1Nc1cccc(Cl)c1` [SB-317651], the “%Inh” value in [1] came to 8%; in test [2], 0%; in test [3], 0%; in test [4] it was 1%; in test [5] it was 0%; in test [6] it was 0%. The “%Inh” value was 0% in test [7]; 0% in [8]; 20% in [9]; 0% in test [10]; 0% in test [11]; 8% in test [12]. Moreover, the “%Inh” value in [13] was determined as 14%; in test [14] it was 0%; in [15], 0%; in test [16], 0%; in test [17] it was 8%; in test [18], 0%. In addition, the “%Inh” value in test [19] and in test [20] was 0% throughout.
For the molecule `Cl.Cl.Cl.N#Cc1ccc(CCNc2nccc(-c3cccc(CN4CCNCC4)c3)n2)cc1` [GSK2137462], the “%Inh” value is on record as 8% in [1]; 14% in test [2]; 13% in [3]; 0% in [4]; 3% in test [5]; 9% in [6]. Moreover, the “%Inh” value is given as 14% in [7]; 18% in test [8]; 0% in test [9]; 15% in test [10]; 16% in test [11]; 1% in [12]. In addition, the “%Inh” value in test [13] turned out to be 0%; in [14] it was 0%; in [15], 0%; in [16], 0%; in [17] it was 0%; in [18] it was 31%. Moreover, the “%Inh” value in test [19] is given as 4%; in test [20], 0%.
`Cn1cncc1C(=O)NC1CCN(c2ccnc(Nc3ccc(F)cc3)n2)C1` (centres unmarked) [GSK1379717]: the “%Inh” value in [1] was found to be 0%; in test [2], 0%; in test [3], 0%; in [4], 0%; in [5], 0%; in [6], 3%. Moreover, the “%Inh” value came out at 4% in test [7]; 7% in test [8]; 0% in [9]; 0% in test [10]; 14% in [11]; 15% in [12]. The “%Inh” value came out at 0% in test [13]; 0% in test [14]; 5% in test [15]; 0% in test [16]; 0% in test [17]; 0% in [18]. Further, the “%Inh” value in test [19] and in test [20] was 0% throughout.
As for `Cc1c(Cn2c3ccccc3n3c(=O)cc(N4CCOCC4)nc23)cccc1C(F)(F)F` [GSK2306394], the “%Inh” value in test [1] amounted to 0%; in [2], 0%; in [3] it was 0%; in test [4] it was 0%; in test [5], 0%; in test [6], 7%. Also, the “%Inh” value in test [7] is given as 13%; in test [8], 22%; in [9], 0%; in test [10], 0%; in test [11], 0%; in test [12], 0%. Also, the “%Inh” value in test [13] turned out to be 0%; in test [14] it was 0%; in test [15], 60%; in test [16] it was 36%; in test [17] it was 0%; in test [18], 0%. Moreover, the “%Inh” value is reported as 100% in test [19] and 0% in test [20].
